Experimental findings from the supplement of paper PMC10849652 are described below.

About 7,900 targets were measured; listed, in parts, are those with a hit and a random draw of the rest. About 0.6% of all pairs of compound and target were hits. Values without a mark were called inactive.

What all share (assay): log2 fold change, soluble protein after heating vs DMSO (PISA); higher = thermal stabilisation; K562 cells, 10 uM, 30 min; active = over 0.2 and 3.5 SD of the protein, either way, in both replicates (recomputed)
Compound in assay [1]: NC(=O)Nc1cc(-c2cccc(F)c2)sc1C(=O)N[C@H]1CCCNC1
The essentials: (§1)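 K562 cells at 2×10^6 cells/mL were given 10 μM compound for 30 min. Aliquots then went through 3 min of heating across 48°C-58°C, were pooled, and were extracted in PBS with 0.5% NP-40 at 4°C, and the supernatant after 21,000xg for 90 min was quantified by TMTpro 16plex LC-MS/MS with channel sums equalised. Thermal stability relative to control samples, from duplicates, is given as log2 fold change.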

Compound in assay [2]: NC(=O)c1cnc(N[C@@H]2CCCC[C@@H]2N)nc1Nc1cccc(-n2nccn2)c1
An outline of the steps:
as §1

Compound in assay [3]: NC1(c2ccc(-c3nc4ccn5c(=O)[nH]nc5c4cc3-c3ccccc3)cc2)CCC1
An outline of the steps:
as §1

Compound in assay [4]: NCC(=O)Nc1ccc(-n2nc(C(F)(F)F)cc2-c2ccc3c(ccc4ccccc43)c2)cc1
The essentials:
as §1

Compound in another assay: Nc1ccccc1NC(=O)c1ccc(CNC(=O)OCc2cccnc2)cc1 [entinostat]
An outline of the steps: as §1

Compound in a further assay: O=C(CCCCCCC(=O)Nc1ccccc1)NO [vorinostat]
An outline of the steps: as §1

Compound in a further assay: O=C(CCCCCCNC(=O)c1cnc(N(c2ccccc2)c2ccccc2Cl)nc1)NO [citarinostat]
The essentials:
as §1

Compound in a further assay: O=C(O)c1ccc2c(c1)nc(Nc1cccc(Cl)c1)c1ccncc12 [silmitasertib]
An outline of the steps: as §1

Compound in assay [5]: O=C1NC(=O)C(c2cnc3ccccn23)=C1c1cn2c3c(cc(F)cc13)CN(C(=O)N1CCCCC1)CC2
The essentials: as §1

Compound in assay [6]: c1cc(OCCN2CCCCC2)cc(-c2n[nH]c3ccc(-c4nnc[nH]4)cc23)c1
An outline of the steps:
as §1

UniProt P52655, sequence (P52655 whole entry, looked up): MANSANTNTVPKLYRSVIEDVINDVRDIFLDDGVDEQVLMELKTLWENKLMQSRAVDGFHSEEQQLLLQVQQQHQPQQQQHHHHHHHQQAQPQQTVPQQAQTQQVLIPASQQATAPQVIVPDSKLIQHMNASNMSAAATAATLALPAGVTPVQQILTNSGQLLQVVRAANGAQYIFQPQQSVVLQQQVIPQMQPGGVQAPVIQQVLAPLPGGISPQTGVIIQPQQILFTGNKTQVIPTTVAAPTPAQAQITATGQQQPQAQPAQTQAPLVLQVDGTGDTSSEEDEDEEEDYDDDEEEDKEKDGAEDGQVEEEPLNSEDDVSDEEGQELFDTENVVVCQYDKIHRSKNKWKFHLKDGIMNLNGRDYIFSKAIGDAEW
UniProt P60520, sequence (P60520 whole entry, looked up): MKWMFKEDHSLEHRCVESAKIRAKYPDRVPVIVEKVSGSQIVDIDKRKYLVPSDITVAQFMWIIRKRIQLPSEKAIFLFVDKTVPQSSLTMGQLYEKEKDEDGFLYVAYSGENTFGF
UniProt Q9H0R4, sequence (Q9H0R4 whole entry, looked up): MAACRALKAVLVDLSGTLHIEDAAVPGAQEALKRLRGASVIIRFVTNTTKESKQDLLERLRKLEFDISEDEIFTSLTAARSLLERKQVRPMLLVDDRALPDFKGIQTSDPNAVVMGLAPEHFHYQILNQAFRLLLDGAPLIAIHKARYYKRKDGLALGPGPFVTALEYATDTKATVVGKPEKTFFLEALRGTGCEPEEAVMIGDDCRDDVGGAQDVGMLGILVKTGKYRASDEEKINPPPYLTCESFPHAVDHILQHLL
UniProt Q53FT3, sequence (Q53FT3 whole entry, looked up): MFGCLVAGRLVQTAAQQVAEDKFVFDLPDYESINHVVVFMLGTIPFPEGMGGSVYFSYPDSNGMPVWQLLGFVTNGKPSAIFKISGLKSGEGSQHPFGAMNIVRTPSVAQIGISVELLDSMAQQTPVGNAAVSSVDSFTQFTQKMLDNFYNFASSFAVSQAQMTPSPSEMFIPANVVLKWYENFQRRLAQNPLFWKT
UniProt Q03014, sequence (Q03014 whole entry, looked up): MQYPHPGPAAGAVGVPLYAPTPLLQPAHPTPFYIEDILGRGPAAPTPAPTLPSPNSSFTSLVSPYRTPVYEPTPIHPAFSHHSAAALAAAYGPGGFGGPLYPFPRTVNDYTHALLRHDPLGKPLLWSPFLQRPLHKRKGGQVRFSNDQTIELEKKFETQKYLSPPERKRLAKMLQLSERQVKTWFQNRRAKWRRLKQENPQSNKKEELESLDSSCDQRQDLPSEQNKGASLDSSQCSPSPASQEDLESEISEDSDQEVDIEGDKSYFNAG
UniProt Q8N9F7, sequence (Q8N9F7 whole entry, looked up): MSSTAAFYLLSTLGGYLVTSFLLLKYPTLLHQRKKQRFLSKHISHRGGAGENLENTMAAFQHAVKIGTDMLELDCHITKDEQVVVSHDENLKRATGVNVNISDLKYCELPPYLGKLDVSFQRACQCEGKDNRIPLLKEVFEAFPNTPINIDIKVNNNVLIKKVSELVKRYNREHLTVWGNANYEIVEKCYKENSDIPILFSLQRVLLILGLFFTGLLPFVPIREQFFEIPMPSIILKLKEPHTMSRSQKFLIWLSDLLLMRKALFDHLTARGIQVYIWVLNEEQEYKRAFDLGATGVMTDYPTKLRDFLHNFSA
UniProt P21333, sequence (P21333 whole entry, looked up): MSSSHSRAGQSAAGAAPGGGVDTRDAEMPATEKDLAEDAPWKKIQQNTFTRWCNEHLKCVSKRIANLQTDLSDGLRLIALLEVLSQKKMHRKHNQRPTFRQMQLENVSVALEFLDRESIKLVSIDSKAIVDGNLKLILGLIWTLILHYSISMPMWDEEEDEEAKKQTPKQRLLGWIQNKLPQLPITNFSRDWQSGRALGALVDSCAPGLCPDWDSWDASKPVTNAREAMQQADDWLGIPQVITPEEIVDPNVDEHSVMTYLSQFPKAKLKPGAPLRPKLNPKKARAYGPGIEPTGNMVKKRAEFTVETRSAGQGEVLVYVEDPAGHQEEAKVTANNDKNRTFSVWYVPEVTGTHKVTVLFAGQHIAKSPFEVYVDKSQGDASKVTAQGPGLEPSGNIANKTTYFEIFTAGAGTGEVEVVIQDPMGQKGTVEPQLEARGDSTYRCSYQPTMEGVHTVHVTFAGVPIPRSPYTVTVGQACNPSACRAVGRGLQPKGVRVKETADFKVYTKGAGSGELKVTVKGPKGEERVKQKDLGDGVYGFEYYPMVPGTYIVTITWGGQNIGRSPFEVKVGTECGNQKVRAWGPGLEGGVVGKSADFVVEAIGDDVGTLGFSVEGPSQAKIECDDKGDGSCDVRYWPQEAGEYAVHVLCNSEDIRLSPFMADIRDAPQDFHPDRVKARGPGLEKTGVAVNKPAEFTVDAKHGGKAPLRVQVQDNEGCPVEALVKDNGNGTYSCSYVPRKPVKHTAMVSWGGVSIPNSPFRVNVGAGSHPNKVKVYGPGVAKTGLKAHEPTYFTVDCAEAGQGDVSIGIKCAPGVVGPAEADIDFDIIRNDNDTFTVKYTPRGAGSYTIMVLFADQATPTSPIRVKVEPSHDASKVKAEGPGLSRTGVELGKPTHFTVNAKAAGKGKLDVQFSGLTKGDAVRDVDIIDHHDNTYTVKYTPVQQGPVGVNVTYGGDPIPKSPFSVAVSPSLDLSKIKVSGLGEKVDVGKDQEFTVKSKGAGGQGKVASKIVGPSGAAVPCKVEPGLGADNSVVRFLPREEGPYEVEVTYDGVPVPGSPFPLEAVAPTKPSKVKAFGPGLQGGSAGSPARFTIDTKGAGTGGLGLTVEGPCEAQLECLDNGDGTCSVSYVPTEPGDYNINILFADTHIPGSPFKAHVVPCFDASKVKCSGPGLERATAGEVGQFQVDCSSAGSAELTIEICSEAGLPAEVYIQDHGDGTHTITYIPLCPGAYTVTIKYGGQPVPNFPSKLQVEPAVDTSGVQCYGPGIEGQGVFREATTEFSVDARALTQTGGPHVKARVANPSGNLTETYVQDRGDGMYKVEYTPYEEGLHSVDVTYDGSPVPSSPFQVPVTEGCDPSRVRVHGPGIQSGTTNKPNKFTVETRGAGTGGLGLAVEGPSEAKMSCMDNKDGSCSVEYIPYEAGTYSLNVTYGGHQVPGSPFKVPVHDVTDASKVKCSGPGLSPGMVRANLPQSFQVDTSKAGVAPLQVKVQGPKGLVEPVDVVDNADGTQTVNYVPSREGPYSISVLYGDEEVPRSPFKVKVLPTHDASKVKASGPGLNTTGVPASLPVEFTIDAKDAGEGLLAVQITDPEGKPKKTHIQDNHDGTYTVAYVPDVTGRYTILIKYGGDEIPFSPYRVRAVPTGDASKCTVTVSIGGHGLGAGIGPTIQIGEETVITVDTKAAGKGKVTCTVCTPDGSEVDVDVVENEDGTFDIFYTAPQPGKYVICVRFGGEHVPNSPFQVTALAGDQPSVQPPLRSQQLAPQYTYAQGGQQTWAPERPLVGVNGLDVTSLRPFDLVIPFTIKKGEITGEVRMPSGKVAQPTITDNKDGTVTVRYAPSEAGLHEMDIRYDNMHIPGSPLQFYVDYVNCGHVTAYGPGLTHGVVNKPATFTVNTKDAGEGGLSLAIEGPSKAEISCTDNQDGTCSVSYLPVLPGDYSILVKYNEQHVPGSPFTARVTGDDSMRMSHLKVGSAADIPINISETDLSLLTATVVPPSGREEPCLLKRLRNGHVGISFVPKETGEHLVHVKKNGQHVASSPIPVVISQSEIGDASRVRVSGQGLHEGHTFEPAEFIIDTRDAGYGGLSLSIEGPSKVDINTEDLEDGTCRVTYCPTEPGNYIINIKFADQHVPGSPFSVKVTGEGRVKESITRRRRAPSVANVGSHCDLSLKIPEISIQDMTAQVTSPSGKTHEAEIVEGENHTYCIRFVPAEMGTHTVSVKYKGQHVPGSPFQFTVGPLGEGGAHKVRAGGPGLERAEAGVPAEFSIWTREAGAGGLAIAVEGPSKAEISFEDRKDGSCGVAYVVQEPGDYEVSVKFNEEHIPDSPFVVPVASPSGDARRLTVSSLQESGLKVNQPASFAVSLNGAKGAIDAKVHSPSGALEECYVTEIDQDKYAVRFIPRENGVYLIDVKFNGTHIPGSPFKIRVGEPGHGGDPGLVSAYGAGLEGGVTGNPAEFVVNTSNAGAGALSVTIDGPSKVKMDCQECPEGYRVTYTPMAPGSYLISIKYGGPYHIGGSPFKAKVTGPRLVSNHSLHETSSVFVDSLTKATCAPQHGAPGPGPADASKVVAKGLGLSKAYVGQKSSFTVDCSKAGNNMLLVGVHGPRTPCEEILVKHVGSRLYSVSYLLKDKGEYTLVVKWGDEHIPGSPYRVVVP
UniProt P05362, sequence (P05362 whole entry, looked up): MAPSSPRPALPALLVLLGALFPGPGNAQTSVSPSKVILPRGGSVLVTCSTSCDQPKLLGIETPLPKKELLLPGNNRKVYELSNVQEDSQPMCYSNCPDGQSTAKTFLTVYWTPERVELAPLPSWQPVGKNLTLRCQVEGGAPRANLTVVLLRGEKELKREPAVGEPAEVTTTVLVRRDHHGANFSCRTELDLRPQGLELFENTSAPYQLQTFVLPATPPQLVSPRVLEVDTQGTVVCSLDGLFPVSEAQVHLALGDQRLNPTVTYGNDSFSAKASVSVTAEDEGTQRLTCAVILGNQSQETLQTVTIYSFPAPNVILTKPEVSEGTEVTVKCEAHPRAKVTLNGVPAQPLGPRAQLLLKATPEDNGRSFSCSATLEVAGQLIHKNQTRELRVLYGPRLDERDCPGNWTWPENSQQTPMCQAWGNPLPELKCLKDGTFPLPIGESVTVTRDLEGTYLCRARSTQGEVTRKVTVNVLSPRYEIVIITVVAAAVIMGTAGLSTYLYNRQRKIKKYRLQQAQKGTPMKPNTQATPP
UniProt Q9BUP3, sequence (Q9BUP3 whole entry, looked up): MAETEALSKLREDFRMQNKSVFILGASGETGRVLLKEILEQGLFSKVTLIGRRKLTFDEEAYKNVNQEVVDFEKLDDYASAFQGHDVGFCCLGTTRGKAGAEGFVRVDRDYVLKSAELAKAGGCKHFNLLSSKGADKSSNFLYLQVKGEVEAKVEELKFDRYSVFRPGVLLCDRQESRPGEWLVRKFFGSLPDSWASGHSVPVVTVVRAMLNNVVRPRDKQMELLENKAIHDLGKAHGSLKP

For HSPA8 (UniProt E9PK54), the log2 fold change is 0.015 in [1]; 0.023 in [2]; -0.071 in [3]; -0.136 in assay [4]; 0.061 with entinostat; -0.064 with vorinostat. Moreover, the log2 fold change with citarinostat is 0.068; in the assay with silmitasertib it was 0.028; in assay [5], 0.093; in assay [6], -0.027.

Consider HHEX (UniProt Q03014), for which the log2 fold change in assay [1] is 0.04; in [2] it was 0.084; in assay [3], -0.054; in assay [4], 0.568 (active); in the assay with entinostat it was 0.045; with vorinostat, 0.012. Besides, the log2 fold change with citarinostat was 0.029; with silmitasertib, -0.018; in assay [5], 0.006; in [6], -0.016.

HTATIP2 isoform 3 (UniProt Q9BUP3): the log2 fold change in [1] was -0.047; in [2] it was 0.036; in assay [3] it was -0.07; in assay [4], -0.037; in the assay with entinostat, -0.006; with vorinostat, 0.038. In addition, the log2 fold change was 0.05 with citarinostat, 0.01 with silmitasertib, -0.066 in [5] and -0.045 in assay [6].

Regarding ICAM1 (UniProt P05362), the log2 fold change is 0.016 in [1]; 0.109 in assay [2]; 0.087 in assay [3]; 0.008 in [4]; -0.026 with entinostat; -0.008 in the assay with vorinostat. The log2 fold change in the assay with citarinostat was 0.024; with silmitasertib it was -0.028; in assay [5], -0.07; in [6], -0.06.

Regarding GNL3 (UniProt Q9BVP2), the log2 fold change was 0.08 in assay [1]; -0.061 in assay [2]; -0.098 in assay [3]; -0.088 in assay [4]; -0.069 in the assay with entinostat; -0.131 with vorinostat. The log2 fold change in the assay with citarinostat was 0.134; with silmitasertib, -0.066; in assay [5], -0.027; in [6], 0.041.

Turning to FKBP4 (UniProt Q02790), the log2 fold change in assay [1] was 0.005; in assay [2], -0.071; in assay [3] it was -0.114; in assay [4], -0.053; with entinostat, 0.039; with vorinostat it was 0.035. Moreover, the log2 fold change was 0.072 with citarinostat, 0.01 with silmitasertib, -0.02 in assay [5] and -0.029 in [6].

In the case of GABARAPL2 (UniProt P60520), the log2 fold change in assay [1] is -0.036; in assay [2] it was -0.088; in [3] it was -0.145; in assay [4], -0.079; with entinostat it was -0.011; in the assay with vorinostat, 0.063. In addition, the log2 fold change with citarinostat is 0.041; in the assay with silmitasertib, -0.049; in assay [5] it was -0.048; in assay [6] it was 0.015.

Consider GTF2A1 (UniProt P52655), for which the log2 fold change in assay [1] was -0.029; in assay [2], 0.249; in assay [3] it was 0.01; in assay [4] it was 0.093; in the assay with entinostat it was -0.116; with vorinostat, -0.031. The log2 fold change was -0.035 in the assay with citarinostat, 0.004 with silmitasertib, -0.028 in [5] and 0.016 in [6].

Consider GDPD1 (UniProt Q8N9F7), for which the log2 fold change is -0.024 in assay [1]; 0.144 in assay [2]; 0.067 in assay [3]; 0.003 in [4]; -0.011 with entinostat; -0.141 in the assay with vorinostat. The log2 fold change with citarinostat is 0.051; with silmitasertib, -0.039; in [5], 0.096; in assay [6] it was -0.038.

Turning to HDHD2 (UniProt Q9H0R4), the log2 fold change in assay [1] is 0.091; in assay [2] it was -0.016; in assay [3], -0.023; in [4], 0.048; with entinostat, -0.01; in the assay with vorinostat it was -0.018. For the same target, the log2 fold change is 0.033 with citarinostat, -0.007 with silmitasertib, 0.131 in assay [5] and -0.012 in assay [6].

For the target FLNA (UniProt P21333), the log2 fold change in [1] is -0.069; in assay [2], -0.069; in assay [3], -0.093; in assay [4] it was -0.072; with entinostat, 0.042; in the assay with vorinostat, 0.061. For the same target, the log2 fold change in the assay with citarinostat was 0.062; with silmitasertib it was 0.11; in assay [5] it was -0.002; in assay [6] it was -0.032.

In the case of HLTF (UniProt Q14527), the log2 fold change in [1] was -0.025; in assay [2] it was 0.037; in assay [3] it was -0.067; in assay [4] it was -0.043; with entinostat, 0.069; with vorinostat, -0.012. Moreover, the log2 fold change is 0.008 with citarinostat, -0.095 with silmitasertib, -0.073 in assay [5] and -0.101 in assay [6].

HIKESHI (UniProt Q53FT3): the log2 fold change in assay [1] was 0; in assay [2], -0.045; in assay [3] it was -0.046; in [4], -0.053; with entinostat, -0.003; with vorinostat it was -0.05. Also, the log2 fold change was 0.021 in the assay with citarinostat, 0.002 with silmitasertib, 0.026 in assay [5] and -0.056 in assay [6].

As to FNTA (UniProt P49354), the log2 fold change in assay [1] is 0.009; in assay [2], 0.061; in assay [3], 0.028; in assay [4], 0; in the assay with entinostat, -0.02; with vorinostat, 0.004. Moreover, the log2 fold change with citarinostat is -0.02; with silmitasertib, 0.016; in assay [5] it was -0.001; in assay [6], 0.696 (active).
